# Assay results: PubChem BioAssay AID1345083 (National Center for Advancing Translational Sciences (NCATS), 2018)
# Screen size: about 94,000 compounds; about 6,200 (6.6%) were called active. Inconclusive results (about 31%) are left out. The sample as a whole holds a higher share of actives than the screen did. A number with no mark means an inactive call. Calls come from the whole dose curve; as a rule, active = well fitted inhibition curve with a large enough effect; inconclusive = small, poorly fitted or top-dose-only effect; inactive = flat fitted curve, though single readings scatter.
# Experiment: Cytotoxic Profiling in HEK 293 Cell Line of Diverse Libraries Using Quantitative High-Throughput Screening; note: nearly all actives have a fitted effect of over 60% in size
# Details: HEK 293 viability, ATP luminescence (CellTiter-Glo), 48-72 h; series mostly up to 115 µM; activity change, negative = cytotoxicity: at the top concentration
# Method in brief: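 250 HEK 293 cells/well; compound by pintool; incubated 48 or 72 hr at 37 degree Celsius; CellTiter-Glo added, 10 min RT, luminescence imaged.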
# % is set by controls: 0 for no effect and ±100 for the full control effect; potency is the fitted concentration of half-maximal effect.
Structure (SMILES),"activity change, negative = cytotoxicity",outcome,Potency
COc1ccc(-c2ccc3c(n2)CN(CCOc2ccccc2)C(=O)CO3)cc1F,,,79.4 µM (active)
CN1CC(=O)N(c2cccc(F)c2)Cc2c(NC3CCNCC3)ncnc21,1.38%,,
Cc1occc1C(=O)N[C@@H]1CN(Cc2cccnc2)C[C@H]1CN(C)C,-0.747%,,
CC(C)S(=O)(=O)N1CCC(N2CC(OCC3CC3)C23CCCCC3)CC1 (stereo unspecified),-25.7%,,
Cc1cc2ncc(C(=O)NCc3cccnc3)cn2n1,,inactive [at 172 µM],
Cc1nc(CCNC(=O)C2CCCN(c3nc(-c4ccccc4)nc4c3CCC4)C2)n[nH]1 (stereo unspecified),-3.49%,,
CCCS(=O)(=O)N1CCC(Nc2nccnc2OCC)CC1,12.7%,,
COCCS(=O)(=O)c1ncc(CN2CCCCO2)n1Cc1ccccc1,-24%,,
Cc1noc(C)c1S(=O)(=O)N[C@@H]1C[C@H](Cn2cc(C3CC3)nn2)[C@@H](O)[C@H]1O,-1.11% [at 172 µM],,
NC(=O)c1ccc(OC2CCN(C(=O)c3ccc(F)cc3)CC2)nc1,-29.6%,,
CC(=O)Nc1ccc(CN2CCn3c(nnc3-c3ccccc3)C2)cc1,-4.01%,,
COc1ccc2c(c1)CCc1c-2n[nH]c1C(=O)N1CCC(c2noc(COc3ccc(C)cc3)n2)CC1,,,22.4 µM (active)
NCC(=O)N1Cc2ccccc2CC2(CCCCN2CC2CCOCC2)C1 (stereo unspecified),-4.35%,,
Cc1ccc(S(=O)(=O)N2CC[C@H](c3nnc(-c4ccccc4)o3)C2)cc1,-21.2% [at 172 µM],,
CCCN(CC1CCOC1)S(=O)(=O)c1ccccc1Cl (stereo unspecified),-22.3%,,
COCCNC(=O)CN1C(=O)NC2(CCC(C(C)(C)C)CC2)C1=O (stereo unspecified),-19.9%,,
Cc1cc(S(=O)(=O)N2CCC(n3cnnc3C(C)C)CC2)ccc1F,-7.71%,,
COc1ccc(-n2nc(C)c([C@H]3C=C[C@@H](OC(=O)Nc4cccc(F)c4)C3)c2C)cc1,,,20 µM (active)
O=[N+]([O-])c1cccc(-c2noc([C@@H]3C[C@@H](O)CN3Cc3cccc(OC(F)(F)F)c3)n2)c1,-23.7%,,
COc1ccc(CC(=O)NC2CCN(c3ccc4nnc(C)n4n3)CC2)cc1,4.27%,,
C[S+](=O)([O-])NC1CC2(CCN(Cc3ccc(O)cc3)CC2)c2ccccc21 (stereo unspecified),-13.3%,,
COC[C@H]1C[C@@H](NC(=O)c2cc(C)oc2C(F)(F)F)[C@H](O)[C@@H]1O,-0.359% [at 172 µM],,
CSc1cccc(CN(C)C(=O)CC2COCCN2)c1 (stereo unspecified),,inactive,
Cn1nccc1C(=O)NC1CCCN(c2cc(N3CCCC3)ncn2)C1 (stereo unspecified),-1.62%,,
COc1ccc(-c2cc(N3CCCC(NC(=O)c4cccc(Cl)c4)C3)n[nH]2)cc1 (stereo unspecified),,,44.7 µM (active)
Cc1nc(CC(=O)N2C[C@@H](CN3CCCCCC3)[C@@H](CO)C2)cs1,-2.94%,,

Structure (SMILES),"activity change, negative = cytotoxicity",outcome,Potency
CCC(C)NC(=O)C1(c2ccc(NS(C)(=O)=O)cc2)CCCCC1 (stereo unspecified),-8.9%,,
COc1ccc(NC(=O)c2cc3c(N(C)Cc4ccccc4)nc(C)cn3n2)cc1F,-23.2%,,
CCOc1ccccc1NC(=O)CC[C@H]1NC(=O)c2ccccc2NC1=O,1.93%,,
Cn1cc(CN2CCOC[C@H]2c2ncc(-c3cccc(F)c3)[nH]2)c2ccccc21,,,35.5 µM (active)
COCC1CN(C(C)=O)CC12CCN(Cc1cccc(C#N)c1)CC2 (stereo unspecified),0.069%,,
Cn1cccc1C(=O)N1CC[C@@H]2NC(=O)[C@H]3C[C@H](NC(=O)C4CC4)CN3C(=O)[C@H]21,,inactive [at 172 µM],
O=C1CC(c2ccccc2)N(C(=O)C2CC2)CCCN(C(=O)Cc2cccc(F)c2)CCN1 (stereo unspecified),2.27%,,
CN(C)C(C(=O)N1CCC(N2CCSCC2)CC1)c1cccc(F)c1 (stereo unspecified),2.08%,,
CN(C)C[C@@H]1CN(Cc2ccccn2)C[C@H]1NC(=O)c1cc(Cl)ccc1F,,,44.7 µM (active)
O=C(NCc1ccccc1Cl)c1cn2cc(-c3ccc(C(F)(F)F)cc3)sc2n1,-12.3%,,
O=C(CCCc1ccccc1)NCCC1CCN(C(=O)Nc2cc(F)cc(F)c2)CC1,-10.7%,,
O=C(NCCC1CCN(C(=O)Nc2cc(F)ccc2F)CC1)c1cc(F)ccc1F,-7.51%,,
Cc1nn2c(c1-c1ccccc1-c1ccccc1)N(C(=O)CN1CCOCC1)CCC2,-19.4% [at 172 µM],,
CN1Cc2ncnc(N3CCCCC3)c2CN(c2ccccc2)C1=O,-7.24% [at 172 µM],,
O=C1NC2(Cc3ccccc31)CN([S+](=O)([O-])c1cccc(C(F)(F)F)c1)C2,,inactive,
O=C1NC2(Cc3ccccc31)CN(Cc1cscn1)C2,,inactive,
CC(C)(Oc1nn(Cc2cccc(Cl)c2)c2ccccc12)C(=O)Nc1cccnc1,,,35.5 µM (active)
COc1ccccc1CC(=O)NCc1nnc2c(-c3nc(C(C)C)no3)cccn12,-10%,,
O=C(Cn1nc2c(cc1=O)CCCC2)Nc1nc(-c2ccc3c(c2)OCCCO3)cs1,1.44%,,
CC(=O)N1CCC(Oc2ccc(Cl)cc2C(=O)N2CCN(CC3CC3)CC2)CC1,-0.051%,,
CC1=NS(=O)(=O)N(Cc2ccc(Cl)cc2)C=C1C(=O)O,-2.93%,,
CC(Cn1cncn1)Nc1nc(-c2ccncc2)nc2c1cnn2C (stereo unspecified),0.89%,,
O=C1NCCCCCCN(S(=O)(=O)c2cccs2)[C@H]2CCCC[C@@H]12,-15%,,
CCN(CCn1cccn1)Cc1cnc(S(=O)(=O)Cc2ccccc2)n1CC(C)C,-18.6%,,
O=C(NC[C@H]1Cn2c(-c3ccc(F)cc3)cnc2CO1)C1CC1,-2.09% [at 172 µM],,
O=C(Nc1cccc(F)c1)N1CCCC(CN2CCOCC2)CC1 (stereo unspecified),-4.63%,,

Structure (SMILES),"activity change, negative = cytotoxicity",outcome,Potency
CN(C)CC(=O)N1CC[C@H]2COC(=O)N2c2ccccc2C1,-3.61% [at 172 µM],,
C=CCN(C)c1nc(C)nc2c1CCN(C(=O)N1CCOCC1)CC2,2.16%,,
O=C1Cc2c(-c3ccc(CO)cc3)n[nH]c2CN1CC1CCOCC1,-27.8% [at 172 µM],,
c1ccc2c(c1)CNC1(CCN(Cc3cccc4ccccc34)CC1)CO2,,,79.4 µM (active)
COc1ccc(CC(=O)NC2CCCc3c2[nH]c2ccccc32)cc1 (stereo unspecified),,,35.5 µM (active)
O=C(c1ccc2nnc(C3CC3)n2c1)N1CCOCC1,,inactive,
O=C(NCCCN1CCCCC1)C1CCN(C(=O)N2CC3CC(C2)[C@H]2CCCC(=O)N2C3)CC1 (stereo partly specified),7.11%,,
O=C(c1cccnc1)N1C[C@@H](F)[C@@H](OCc2nc3ccc(C(F)(F)F)cc3[nH]2)C1,-27.9% [at 172 µM],,
COC1CCOC2(CCN(C(=O)c3cnccn3)CC2)C1 (stereo unspecified),-8.41%,,
O=C1NCc2ccccc2CC12CCCCN2Cc1cccc(F)c1F (stereo unspecified),,,50.1 µM (active)
Cc1nn(-c2ccccc2)c(C)c1CN1CCCC12Cc1ccccc1CNC2=O (stereo unspecified),-26.1%,,
Cc1nccnc1N1CCC(c2nnc(CN3CCCC3)n2C)CC1,-7.58%,,
CC(=O)N1CC(CO)C2(CCN(C(=O)c3ccccc3Cl)CC2)C1 (stereo unspecified),1.95%,,
O=C(C1CCCC1)N1Cc2ccccc2CC2(CCCCN2CC2CCNCC2)C1 (stereo unspecified),,,25.1 µM (active)
CCN1C(=O)Cc2cc(C(=O)NCc3cc(OC)ccc3OC)ccc21,-17.2%,,
COc1ccc(-c2ccc(C(=O)N3CCN(C(=O)c4ccccc4OC)CC3)cc2)nn1,0.833%,,
CCc1cccc(C)c1NC(=O)CN1C(=O)C(c2ccccc2)=NC12CCCC2,-26%,,
COc1ccc(-c2[nH]nc3ncc(-c4cn[nH]c4)nc23)cc1F,-65.2% [at 172 µM],,
Cc1nc(C)c(C(=O)N2CCC3(CC2)CC(N2CCCC2)CCO3)s1 (stereo unspecified),0.51%,,
COc1ccc(N2CC(c3noc(-c4ccc(C(C)(C)C)cc4)n3)CC2=O)cc1 (stereo unspecified),,,44.7 µM (active)
COCC(=O)N1C[C@@H](COc2cccnc2)[C@H](c2ccccn2)C1,-1.3%,,
COc1ccccc1C(=O)N1CCCN(c2ccc3nnc(C)n3n2)CC1,-1.49%,,
CN1CCN(c2nc3c(c(=O)[nH]2)CCN(Cc2cccc4[nH]ccc24)CC3)CC1,-15.9%,,
N#Cc1ccc(S(=O)(=O)N2CC(n3cc(C(=O)NCc4ccccc4)nn3)C2)cc1,,,50.1 µM (active)
O=C(NCc1ccco1)C1CCCN(c2cnn(Cc3ccccc3)c(=O)c2)C1 (stereo unspecified),-10.3%,,
CNC(=O)[C@@H]1C[C@@H](O)CN1C1CCN(C(=O)C2(c3ccccc3)CC2)CC1,-19.2%,,

Structure (SMILES),"activity change, negative = cytotoxicity",outcome,Potency
O=C(C1CC=CC1)N1CCC2(CC1)NCCc1c2[nH]c2ccccc12,,,39.8 µM (active)
O=C(c1ccccc1F)N1CCC(c2nn(-c3ccc(Cl)cc3)c(=O)[nH]2)CC1,,,79.4 µM (active)
O=C1CCN(C(=O)[C@@H](Cc2ccccc2)NS(=O)(=O)c2cccc3cccnc23)CCOCCN1,1.59%,,
CCN(C1CCN(C)CC1)C1CN(C(=O)c2nccc3ccccc23)C1,-0.681%,,
Cc1noc(C)c1-c1cc(-c2ccccc2Oc2ccccc2)cn2cncc12,,,79.4 µM (active)
COc1cccc(-c2cc(C(=O)Nc3cccc(Cl)c3)c3cnn(C)c3n2)c1,,,39.8 µM (active)
O=C(N[C@@H]1CN(C(=O)c2ccc3nc[nH]c3c2)CC[C@@H]1CO)C1CC1,-3.61%,,
COc1ccccc1-c1cccc(CN2CCCC(C(=O)NCC3CC3)C2)c1 (stereo unspecified),,,39.8 µM (active)
CN(C)c1ccc2ncc(Nc3ccccc3F)n2n1,,,112 µM (active)
O=C(c1ccc2nccn2c1)N1CCOCC1,,inactive,
O=C(c1cn2cc(-c3cccnc3)sc2n1)N1CCCCC1,-5.61%,,
COc1ccc(CN2CCC3(COc4ncccc4[S+](=O)([O-])N3)C2)cc1 (stereo unspecified),-6.89%,,
Cc1ccc(N2Cc3c(NCC4CC4)ncnc3N(C)CC2=O)cc1,-6.31% [at 172 µM],,
Cc1ccc(-n2c(C3CCN(C(=O)c4ccoc4)CC3)n[nH]c2=O)cc1,-4.39%,,
O=C(c1ccccc1F)N1CCCC2(CN[S+](=O)([O-])c3cccnc3N2)C1 (stereo unspecified),-1.19%,,
CCc1cccc(NC(=O)Cn2c(=O)c(-c3noc(CC)n3)c3n(c2=O)CCCC3)c1,1.18%,,
COc1ccccc1-c1ccc(C(=O)O)cc1,-1.49% [at 172 µM],,
COc1ccc2[nH]c(C(=O)N[C@@H]3CN(S(C)(=O)=O)C[C@H]3CN(C)C)cc2c1,3.78%,,
O=C(NCc1nnc2n1C(C(=O)NCCc1ccc(Cl)cc1)CC2)c1ccc(Cl)cc1Cl (stereo unspecified),-7.78%,,
COCc1ccc2c(c1)c(OC(C)(C)C(=O)N1CCN(C)CC1)nn2Cc1cccnc1,,inactive [at 172 µM],
COc1ccccc1NC(=O)N1CCC2(CCNC(=O)CC2)CC1,-2.63%,,
Cc1ccccc1CN1CCC2(C1)C(=O)N(C)C(=O)N2C (stereo unspecified),-6.62%,,
CCN1CCC(N2CC[C@H](CO)[C@H](N(C)C)C2)CC1,-0.762%,,
